The record followed here is PubChem BioAssay.

Several values for one entry are separate records, joined by “and”; a condition that tells them apart may be missing. Equal values may be shown once. A number with no mark means an inactive call. Activity calls are given as the source filed them. No stated cut-off is given here; in the data, active means inhibition above about 28%; inactive means the rest.

The experiment in a line: StAR promoter reporter inhibitors, counter-screen for LRH-1 inverse agonist project, cell-based, luminescence, high throughput (AID 651611). The note with it: StAR promoter luciferase reporter counterscreen, at 3.6 µM, stronger effect = higher value.
In general, inhibition refers to the change of the read-out against control, counted positive when it falls. As for `COc1cc(C(=O)Nc2ccccc2N2CCN(S(C)(=O)=O)CC2)cc(OC)c1OC`, the inhibition is 9.79%.

Turning to `O=C(NCC1CCCO1)c1ccc(NC(=O)c2cccc([N+](=O)[O-])c2)cc1` (stereo not given), the inhibition is 3.83%.

As for `CCn1c2ccccc2c2cc(C3C(C#N)=C(N)Oc4n[nH]c(COC)c43)ccc21` (stereo not given), the inhibition was 44.9% (active).

For `COc1ccc(CCNC(=O)CSc2nc3[nH]ncc3c(=O)n2-c2ccccc2Br)cc1OC`, the inhibition was 5.86%.

For `C[n+]1c2cc(N)ccc2cc2ccc(N)cc21`, the inhibition was 34.8% (active) and 28.5% (active).

Turning to `O=C(COc1ccc(F)c(Cl)c1)Nc1ccc(N2CCOCC2)cc1`, the inhibition was 3.59%.

For the compound `CN(C)c1ccc(C=c2c3ccccc3n3c2cc(-c2ccc(Cl)cc2)[n+]3C)cc1`, the inhibition was 5.51%.

Take `O=C(C(Cl)c1ccccc1)N1CCCC1` (stereo not given): the inhibition was 7.29%.

As for `O=C(Nc1ccc2oc(-c3ccncc3)nc2c1)c1ccc([N+](=O)[O-])o1`, the inhibition is 34.1% (active).

As to `CC(=O)Nc1ccc(NC(=O)CSc2ccc(-c3ccc(-n4ccnc4)cc3)nn2)cc1`, the inhibition is 9.71%.

As for `Nc1ccc(Br)c2cccnc12`, the inhibition was 3.69%.

For `CC1CC(C)CN(c2cc(N(C)CCO)c([N+](=O)[O-])c3nonc23)C1` (stereo not given), the inhibition was 13.7%.

Take `Cc1cc(C)c2sc(NC(=O)c3ccc([N+](=O)[O-])o3)nc2c1`: the inhibition is -1.04%.

Regarding `Cc1c([N+](=O)[O-])cc(C(=O)Nc2ccc(Cc3ccncc3)cc2)cc1[N+](=O)[O-]`, the inhibition was 7.17%.

With `O=C(CCl)Nc1ccc(N2CCCCCC2)cc1`, the inhibition was 25%.
